Experimental data published in PubChem BioAssay (NCATS).
Results filed as inconclusive are left out. Active and inactive are the calls of the source. Unless noted, calls follow the shape of the dose curve; as a rule, active = well fitted curve in the direction sought with a large enough effect; inconclusive = small, poorly fitted or top-dose-only effect, or another doubt; inactive = no such curve, though single readings can be large; an effect the other way counts as inactive or inconclusive.

Tests used:
[1] = target: Muscarinic acetylcholine receptor M1 (Rattus norvegicus) (UniProt P08482); assay: qHTS Assay for Antagonists of Acetylcholine Muscarinic M1 Receptor: Kinetic Measurement of Intracellular Calcium Response (AID 943);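 also: Fluo-4 calcium signal as peak divided by basal fluorescence over 4 min; series mostly up to about 35 µM; nearly all actives have a fitted effect of over 75% in size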
How it was run: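 Intracellular calcium flux, recorded with Fluo-4 in a kinetic plate reader, served as signal; the response to carbachol at EC80 (100 nM final) was taken as maximal over minimal fluorescence after a 10 min compound pre-incubation in rat M1-CHO cells.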

[2] = target: Muscarinic acetylcholine receptor M1 (Rattus norvegicus) (UniProt P08482); assay: qHTS Assay for Antagonists of Acetylcholine Muscarinic M1 Receptor: Measurement of IP-One Response (AID 944); also: nearly all actives have a fitted effect of over 75% in size
How it was run: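 Steps: plate transfected CHO-M1 cells overnight; add test compound, 10 min; add carbachol (200 nM, EC80) in stimulation buffer with LiCl; incubate 30 min; add labelled IP1 tracer and anti-IP1 antibody in lysis buffer; read HTRF after 10 min.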

[3] = target: Pyruvate kinase (Leishmania mexicana) (UniProt Q27686); assay: qHTS Validation Assay for Inhibitors of Leishmania Mexicana Pyruvate Kinase (AID 945)
How it was run: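 Read-out: luminescence from PKLight stop/detection reagent, data normalized to DMSO. Reaction: 0.2 nM E451W LmPYK, 0.5 mM PEP, 0.1 mM ADP, pH 7.2, 1 h room temperature.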

[4] = target: Pyruvate kinase PKM (Homo sapiens) (UniProt P14618); assay: qHTS Assay for Activators of Human Muscle Pyruvate Kinase (AID 954; active = well fitted curve in the direction sought with a large enough effect, not every such curve was filed as active)
How it was run: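 Reaction: 0.1 nM purified PKM2 with 0.5 mM phosphoenolpyruvate and 0.1 mM ADP, room temperature, 1 h. Readout: luciferase-based ATP luminescence after stop reagent. Activators judged against a 0.3 nM enzyme column.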

[5] = Cell Viability - LYMP2-001 (AID 921); also: series mostly up to about 92 µM; nearly all actives have a fitted effect of over 70% in size
How it was run: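 Cellular ATP loss read by luciferase luminescence after 24 h compound exposure at 37 C in complete medium. LYMP2-001 lymphoblastoid cells, 2500/well; qHTS concentration-response data fitted with Hill equation for AC50.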

[6] = MultiTox-Fluor Cytotoxicity Assay - LYMP1-001 - Dead Cells (AID 946);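 also: cells exposed to compound for 16 h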
How it was run: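 Seed 2500 LYMP1-001 cells/well, incubate 5 hr at 37 C; add compound, 16 hr at 37 C; add MultiTox-Fluor reagent, 60 min RT; read dead-cell fluorescence Ex/Em=485/520. Normalize to DMSO and 15 uM tetraoctylammonium bromide.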

[7] = MultiTox-Fluor Cytotoxicity Assay - LYMP1-001 - Live Cells (AID 947)
[8] = Cell Viability - LYMP1-002 - Assay at 16 hr (AID 948)
How it was run: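 ATP luminescence (CellTiter-Glo) was measured after 16 hr compound exposure at 37 C of 2500 lymphoblastoid LYMP1-002 cells per well. Concentration-response curves were fitted with the Hill equation to give AC50.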

[9] = MultiTox-Fluor Cytotoxicity Assay - LYMP1-002 - Live Cells (AID 955);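 also: cells exposed to compound for 16 hours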
How it was run: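 Cytotoxicity in the human lymphoblastoid line LYMP1-002 is measured as loss of live-cell protease activity after 16 h treatment in complete culture medium. AC50 is derived from Hill-equation fits of qHTS concentration-response data.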

[10] = MultiTox-Fluor Cytotoxicity Assay - LYMP1-002 - Dead Cells (AID 960);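 also: cells exposed to compound for 16 h at 37 °C; nearly all actives have a fitted effect of over 60% in size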
How it was run: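 Acute cytotoxicity in a human lymphoblastoid line is scored as rising dead-cell protease signal after 16 hr exposure at 37 C, measured fluorometrically (485/520).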

[11] = MultiTox-Fluor Cytotoxicity Assay - LYMP1-003 - Dead Cells (AID 961);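 also: cells exposed to compound for 16 h at 37 °C; nearly all actives have a fitted effect of over 70% in size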
How it was run: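 LYMP1-003 lymphoblastoid, 2500 cells/well, 5 hr settle then 16 hr cpd at 37 C; MultiTox-Fluor reagent 60 min RT; Ex/Em 485/520 dead-cell signal; norm. DMSO = 0%, 15 uM tetraoctylammonium bromide = 100%; Hill AC50.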

[12] = MultiTox-Fluor Cytotoxicity Assay - LYMP1-003 - Live Cells (AID 962);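 also: cells exposed to compound for 16 hours at 37 °C; cytotoxic hits lower the live-cell protease signal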
How it was run: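 Cells plated at 2500 per well and incubated 5 hr; compounds added and incubated 16 hr at 37 C; MultiTox-Fluor reagent added for 60 min at room temperature; fluorescence of liberated AFC measured at 405/510 nm.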

[13] = Cell Viability - LYMP1-003 - Assay at 24 hr (AID 963)
How it was run: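 Acute toxicity in LYMP1-003 lymphoblastoid cells: 24 hr compound treatment at 37 C, ATP measured with CellTiter-Glo after 30 min at room temperature. AC50 derived by fitting the Hill equation to qHTS titrations.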

[14] = Cell Viability - LYMP1-003 - Assay at 40 hr (AID 964); also: series mostly up to about 92 µM; nearly all actives have a fitted effect of over 60% in size
How it was run: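 This qHTS cytotoxicity screen treats human lymphoblastoid cells (LYMP1-003) with compounds for 40 hr and quantifies cellular ATP via luciferase luminescence.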

[15] = Cell Viability - LYMP2-003 (AID 965);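 also: cells exposed to compounds for 24 h before reading; nearly all actives have a fitted effect of over 50% in size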
How it was run: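 CellTiter-Glo luminescence quantified ATP loss after 24 h compound treatment of LYMP2-003 lymphoblastoid cells at 37 C. Titration series were fitted with the standard Hill equation to give AC50.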

[16] = Cell Viability - LYMP2-004 (AID 966); also: nearly all actives have a fitted effect of over 65% in size
How it was run: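 Acute toxicity is scored as a concentration-dependent drop in intracellular ATP, quantified by luciferase luminescence, in human lymphoblastoid cells exposed to compound for 24 hr. AC50 derives from Hill-equation modelling.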

[17] = Cell Viability - LYMP2-005 (AID 967); also: series mostly up to about 92 µM
How it was run: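 LYMP2-005 human lymphoblastoid cells (2500/well) were treated with compounds for 24 h at 37 C. Intracellular ATP was then measured by CellTiter-Glo luminescence after 30 min at room temperature. AC50 values came from Hill-equation fits of qHTS concentration-response data.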

[18] = Cell Viability - LYMP2-009 (AID 968); also: series mostly up to about 92 µM; nearly all actives have a fitted effect of over 55% in size
[19] = Cell Viability - LYMP2-011 (AID 969); also: nearly all actives have a fitted effect of over 60% in size
How it was run: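 Acute toxicity is scored as a concentration-dependent drop in intracellular ATP of a human lymphoblastoid line after 24 hr treatment. Values are AC50s modeled with the Hill equation.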

[20] = Confirmation and Secondary Assay for Modulators of Hemoglobin Beta Chain Splicing at IVS2 705 locus (AID 930);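 also: HeLa cells stably expressing the EGFP-705 splicing reporter; GFP fluorescence per well restored by corrected splicing of the IVS2-705 intron in EGFP; series mostly up to about 46 µM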
How it was run: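 Secondary splice-site specificity test uses HeLa expressing CMV-driven EGFP interrupted by IVS2-705; cells were treated 2 days at 37C with 500 nM antisense PNA as positive control.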

Measured: outcome

Muscarinic acetylcholine receptor M1 (Rattus norvegicus), sequence (P08482 whole entry, looked up): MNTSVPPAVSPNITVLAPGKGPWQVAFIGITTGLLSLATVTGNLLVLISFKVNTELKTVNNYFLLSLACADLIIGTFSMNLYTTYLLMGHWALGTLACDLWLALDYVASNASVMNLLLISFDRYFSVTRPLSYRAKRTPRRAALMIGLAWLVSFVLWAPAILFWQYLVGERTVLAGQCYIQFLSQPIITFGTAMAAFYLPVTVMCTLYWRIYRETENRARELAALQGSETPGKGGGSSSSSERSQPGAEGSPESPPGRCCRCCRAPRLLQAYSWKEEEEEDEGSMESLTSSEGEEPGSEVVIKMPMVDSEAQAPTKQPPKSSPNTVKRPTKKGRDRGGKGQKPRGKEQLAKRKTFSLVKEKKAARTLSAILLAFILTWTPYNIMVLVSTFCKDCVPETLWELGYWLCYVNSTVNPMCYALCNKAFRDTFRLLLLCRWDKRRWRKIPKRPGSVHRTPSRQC
Pyruvate kinase (Leishmania mexicana), sequence (Q27686 2-499 E452W): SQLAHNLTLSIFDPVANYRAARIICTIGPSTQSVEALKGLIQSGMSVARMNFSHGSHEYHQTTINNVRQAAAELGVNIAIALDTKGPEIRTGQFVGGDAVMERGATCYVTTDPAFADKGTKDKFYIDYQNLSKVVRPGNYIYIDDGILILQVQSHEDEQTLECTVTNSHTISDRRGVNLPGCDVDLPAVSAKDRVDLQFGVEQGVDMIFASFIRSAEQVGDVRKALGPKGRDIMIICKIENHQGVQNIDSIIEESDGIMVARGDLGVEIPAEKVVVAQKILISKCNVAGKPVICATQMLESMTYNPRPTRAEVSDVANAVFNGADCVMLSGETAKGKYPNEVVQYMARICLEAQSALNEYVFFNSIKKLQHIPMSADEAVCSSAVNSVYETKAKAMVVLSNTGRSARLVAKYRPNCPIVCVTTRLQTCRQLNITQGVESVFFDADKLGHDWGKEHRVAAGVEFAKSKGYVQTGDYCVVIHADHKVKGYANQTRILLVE
Pyruvate kinase PKM (Homo sapiens), sequence (P14618 whole entry, looked up): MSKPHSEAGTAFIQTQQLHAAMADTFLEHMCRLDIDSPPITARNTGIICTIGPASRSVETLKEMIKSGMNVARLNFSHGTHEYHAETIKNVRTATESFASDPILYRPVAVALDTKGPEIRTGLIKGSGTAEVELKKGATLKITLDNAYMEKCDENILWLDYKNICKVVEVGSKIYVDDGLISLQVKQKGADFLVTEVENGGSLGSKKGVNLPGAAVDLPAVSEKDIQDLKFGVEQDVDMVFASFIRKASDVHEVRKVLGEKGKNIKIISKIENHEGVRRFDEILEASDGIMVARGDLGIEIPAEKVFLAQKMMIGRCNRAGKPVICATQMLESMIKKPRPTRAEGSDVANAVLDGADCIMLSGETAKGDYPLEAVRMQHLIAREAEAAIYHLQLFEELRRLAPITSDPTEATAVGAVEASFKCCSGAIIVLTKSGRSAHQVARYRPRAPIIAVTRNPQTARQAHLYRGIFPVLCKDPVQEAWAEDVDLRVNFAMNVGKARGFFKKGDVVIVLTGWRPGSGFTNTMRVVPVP

C[C@]1(C2CCCC2)Cc2cc(OCC(=O)O)c(Cl)c(Cl)c2C1=O
inactive: [1] | [2] | [3] | [4]

COc1ccc(CCC(=O)c2c(O)cc(O[C@@H]3O[C@H](CO)[C@@H](O)[C@H](O)[C@H]3O[C@@H]3O[C@@H](C)[C@H](O)[C@@H](O)[C@H]3O)cc2O)cc1O
not listed: [1] | [2] | [3] | [4] | [20]
inactive: all other assays above

CCOC(=O)C(CCc1ccccc1)NC(C)C(=O)N1Cc2ccccc2CC1C(=O)O (centres undefined)
inactive: [20]

CC(C)C[C@H](NC(=O)[C@@H]1O[C@H]1C(=O)O)C(=O)NCCCCN=C(N)N
inactive: [1] | [2] | [3] | [4]

C=C1C[C@]23C[C@@]1(O)CC[C@H]2[C@@]12C=C[C@H](O)[C@@](C)(C(=O)O1)[C@H]2[C@@H]3C(=O)O
not listed: [1] | [2] | [3] | [4] | [17] | [20]
inactive: all other assays above

O=C(/C=C/C=C/c1ccc2c(c1)OCO2)N1CCCCC1
inactive: [20]
